Where “and” joins values, the source holds several entries; their conditions need not be identical. Identical values can stand only once. Inconclusive results are not listed. Where a call stands in place of a potency, no number is given. Calls of active or inactive are those of the source. The call rests on the fitted dose curve; in most records, active means well fitted cell-killing curve with a large enough effect in the repeat runs; inconclusive means weak or mixed curves, or effect the other way; inactive means flat fitted curve, though single readings scatter.
Experiment: cAMP Responsive Elements (CRE) small molecule antagonists, cell-based qHTS assay: qHTS cell viability counter screen (AID 2060913); further: nearly all actives have a fitted effect of over 40% in size
Details: CRE-bla HEK293T viability, CellTiter-Glo luminescence, 5 h; series mostly up to 92.4 µM
Description: U.S. Tox21 Program National Center for Advancing Translational Sciences [NCATS] Division of Preclinical Innovation [DPI] U.S. Environmental Protection Agency [EPA] National Institutes of Environmental Health Sciences [NIEHS] National Toxicology Program [NTP] U.S. Food and Drug Administration [FDA] Tox21 Assay Overview: CREB (cyclic-AMP Responsive Element Binding Protein) is a cellular transcription factor. It binds to certain DNA sequences called cAMP Responsive Elements (CRE) and regulates the transcription of the genes. […] This cell line can be used to find agonists/antagonists of the cyclic AMP signaling pathway. The activation of the report gene under culture conditions can be detected by fluorescence intensity. This cell line has been used to screen the Tox21 10K compound library to identify agonists that induce oxidative stress. The cytotoxicity of the Tox21 compound library against the CRE-bla cell line was tested in parallel by measuring the cell viability using CellTiter-Glo assay (Promega, Madison, WI) in the same wells.
Tox21 Assay Protocol Summary: CRE-bla Hek 293T cells were suspended in assay medium (DMEM containing 10% dialyzed FBS, 0.1 mM NEAA, 1 mM sodium pyruvate and 25 mM HEPES) and dispensed at 2,000 cells/4 uL /well into 1536-well black wall/clear bottom plates using a Multidrop Combi (ThermoFisher Scientific, Waltham, MA) dispenser. After the assay plates were incubated at 37 C/5% CO2 for 18 hrs, 23 nL of compounds dissolved in DMSO, positive controls or DMSO only was transferred to the assay plate by a pintool workstation (Kalypsys, San Diego, CA), followed by addition of 1 uL of 1.25uM NKH477 (0.25 uM as final concentration) in assay medium using a Flying Reagent Dispenser (Aurora Discovery, San Diego, CA). The plates were incubated at 37 C and 5% CO2 for 3 hrs. Then 1 uL of LiveBLAzer B/G FRET substrate (Invitrogen, Carlsbad, CA) was added to each well using Bioraptr Flying Reagent Dispenser (FRD, Aurora Discovery, San Diego, CA). The plates were incubated at room temperature for 2 h, then fluorescence intensities were measured using an Envision plate reader (PerkinElmer, Shelton, CT) at Excitation 405nm, Emission 460nm and 530nm. The % activity was determined from the ratio of 460nm/530nm. For cell viability readout that measures cytotoxicity, 4 uL /well of CellTiter-Glo reagent was added into the assay plates using Bioraptr FRD. After 30 min incubation at room temperature, the luminescence intensity in the assay plates was measured using a ViewLux (PerkinElmer, Shelton, CT) plate reader.
Potency means the concentration at half of the fitted maximal effect.

Row | SMILES | Potency
1 | CCCCC#N | inactive
2 | C=C(C)CCl | inactive
3 | COC(=O)C(C)N(C(=O)c1ccco1)c1c(C)cccc1C (stereo not given) | inactive
4 | Clc1ccc(Oc2ccccc2)cc1 | inactive
5 | CCCCNC(=O)n1c(NC(=O)OC)nc2ccccc21 | inactive
6 | N#Cc1c(Cl)c(Cl)c(Cl)c(C#N)c1Cl | inactive
7 | Cc1ncc(C[n+]2csc(CCO)c2C)c(N)n1 | inactive
8 | O=NN1CCCCCCC1 | inactive
9 | CCCCN(CC)c1c([N+](=O)[O-])cc(C(F)(F)F)cc1[N+](=O)[O-] | inactive
10 | CCCCCCCC[N+](C)(CCCCCCCC)CCCCCCCC | 8.62 µM (active) and 48.6 µM (active)
11 | COCCC#N | inactive
12 | C1CN2CCN1CC2 | inactive
13 | O=[N+]([O-])c1ccccc1CCl | inactive
14 | COC[C@H](C)N(C(=O)CCl)c1c(C)csc1C | inactive
15 | CCSC(C)CC1CC(=O)C(/C(CC)=N/OC/C=C/Cl)=C(O)C1 (stereo not given) | inactive
16 | Cn1[nH]nnc1=S | inactive
17 | O=c1oc2ccccc2c(O)c1C1CCCc2ccccc21 (stereo not given) | inactive
18 | CN(N=O)C(N)=O | inactive
19 | CC(O)CCl (stereo not given) | inactive
20 | COc1cc(OC)nc(Sc2cccc(Cl)c2C(=O)O)n1 | inactive

Row | SMILES | Potency
21 | c1ccc2c(c1)CCNC2 | inactive
22 | O=C(NCO)NCO | inactive
23 | ClC(Cl)(Cl)Cl | inactive
24 | Nc1ccc([N+](=O)[O-])cc1N | inactive
25 | COc1cc(OC)nc(NC(=O)NS(=O)(=O)c2ncccc2C(=O)N(C)C)n1 | inactive
26 | Nc1ccc(-c2ccc(N)cc2)cc1 | inactive
27 | CCCSP(=S)(OCC)Oc1ccc(Cl)cc1Cl (stereo not given) | inactive
28 | CC1(C)C(C=C(Cl)Cl)C1C(=O)OC(C#N)c1ccc(F)c(Oc2ccccc2)c1 (stereo not given) | inactive
29 | CCOC(=O)c1cncn1C(C)c1ccccc1 (stereo not given) | inactive
30 | CNC(=O)O/N=C/C(C)(C)S(C)(=O)=O | inactive
31 | C[C@@H]1O[C@@H](O[C@@H]2C=C3CC[C@@H]4[C@H](CC[C@]5(C)[C@@H](c6ccc(=O)oc6)CC[C@]45O)[C@@]3(C)CC2)[C@H](O)[C@H](O)[C@H]1O | 0.0188 µM (active)
32 | ClC(Cl)=C(Cl)C(Cl)=C(Cl)Cl | inactive
33 | NCCc1cc(O)c(O)cc1O | inactive
34 | Cc1ccn2nc(S(=O)(=O)Nc3c(F)cccc3F)nc2n1 | inactive
35 | Cc1ccccc1[N+](=O)[O-] | inactive
36 | CCC(COC(=O)c1cc(OC)c(OC)c(OC)c1)(c1ccccc1)N(C)C (stereo not given) | inactive
37 | [Hg+2].[I-].[I-] | 54.5 µM (active)
38 | CCC[CH2][Sn]([CH2]CCC)([CH2]CCC)[O][Sn]([CH2]CCC)([CH2]CCC)[CH2]CCC | 1.5 µM (active)
39 | CC(C)COC(=O)c1ccccc1C(=O)OCC(C)C | inactive
40 | C#CCO | inactive
